“And” between values parts separate entries of the source, which are not always exact repeats. Identical values can stand only once. Entries with a potency or affinity are not part of this list.
What was measured:
Staphylococcus aureus = conditions: Concentration 32 ug.mL-1, ASSAY_TEST Inhibition of Bacterial Growth, detection method Absorption (OD600), MEDIA CAMHB, plate type 384well, NBS, CORNING #3640, time 18 hr
Escherichia coli = conditions: Concentration 32 ug.mL-1, ASSAY_TEST Inhibition of Bacterial Growth, detection method Absorption (OD600), MEDIA CAMHB, plate type 384well, NBS, CORNING #3640, time 18 hr

SMILES | Inhibition (Staphylococcus aureus) | Inhibition (Escherichia coli) | Inhibition (Staphylococcus aureus; 32 ug/mL) | Inhibition (Escherichia coli; 32 ug/mL)
C[C@]12CC[C@@](c3ccc4ccccc4c3)(O1)[C@H]1C=C[C@H](OC(=O)c3ccccc3)[C@H]12 | 16.21% | -2.58% |  | 
C[C@@H]1CC(=O)C=C2C(=O)[C@@H]3[C@@H](C3(C)C)[C@]21C | 24.26% | 3.69% |  | 
C[C@]12CC[C@@](c3ccc(C(F)(F)F)cc3)(O1)[C@H]1C=C[C@H](OC(=O)c3ccccc3)[C@H]12 |  |  | 20.36% and 17.47% | 2.03% and 5%
C=C1CC2(COC(C)(C)OC2)C[C@@H]1[C@@H](Nc1ccc(Br)cc1)c1ccccc1 | 25.91% | 2.09% |  | 
C[C@]12CC[C@@H](O1)[C@H]1C=C[C@H](OC(=O)c3ccccc3)[C@H]12 | 21.38% | 2.42% |  | 
C=C1CC(C(=O)OC)(C(=O)OC)C[C@@H]1[C@H](c1ccccc1)n1ccc2ccccc21 | 19.16% | 2.95% |  | 
C=C1CC(COCc2ccc(OC)cc2)(COCc2ccc(OC)cc2)C[C@@H]1[C@@H](Nc1ccc(Br)cc1)c1ccccc1 | -1.38% | -13.28% |  | 
C[C@]12CC[C@@](C3CCCC3)(O1)[C@H]1C=C[C@H](OC(=O)c3ccccc3)[C@H]12 | 23.21% | 7.38% |  | 
C=C1CC(C(=O)OC)(C(=O)OC)C[C@@H]1[C@H](c1ccccc1)n1ccc2ccc(Cl)cc21 | 17.85% | 1.22% |  | 

From ChEMBL document CHEMBL4513151, “CO-ADD screening of Institut Català d'Investigació Química (Spain) compounds”
